The target in assay [1] is human Retinoic Acid Receptor beta (RARb), RARB (gene 5915) (UniProt P10826). Nature of the assay: ATG_RARb_TRANS: Attagene TRANS-FACTORIAL HepG2 Assay for human Retinoic Acid Receptor beta (AID 2283004). In outline: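 Transient transfection of HepG2 with multiple reporter units → chemical dosing, 24 h → total RNA isolation → RT with oligo(dT) → reporter-specific PCR, 6-FAM primer extension, HpaI digest → capillary electrophoresis. Positive direction vs DMSO control.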

The target of assay [2] is Retinoic acid receptor alpha (Homo sapiens) (UniProt P10276). The experiment in a line: ATG_RARa_TRANS: Attagene TRANS-FACTORIAL HepG2 Assay for human Retinoic Acid Receptor alpha (RARa) (AID 2283005). In outline:
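Reporter transcripts, measured by RT-PCR with fluorescent labeling and capillary electrophoresis after 24 h dosing, reflect activity of an exogenous human RARa–GAL4 fusion in transiently transfected HepG2. Fitted for increase relative to DMSO.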

Assay [3] is described as follows: BSK_3C_Proliferation: Cell Proliferation Assessment in the BioMAP Diversity Plus: 3C Assay (AID 2283006; active = hit-call score of the fitted dose curve at least 0.9, where 1 is the maximum; inactive = score below 0.9;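 for AC50: potency may reflect either rise or fall in cell number versus DMSO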). Conditions: primary human endothelial cells (HUVEC). In outline: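 Proliferation of human vascular endothelial primary cells after 48 h dosing, quantified as SRB-stained protein at 560 nm relative to DMSO.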
The target of assay [4] is Peroxisome proliferator-activated receptor gamma (Homo sapiens) (UniProt P37231). The experiment in a line: ATG_PPARg_TRANS: Attagene TRANS-FACTORIAL HepG2 Assay for human Peroxisome Proliferator-activated Receptor-gamma (PPARg) (AID 2283007). In a few lines: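 HepG2 cells transiently transfected with multiplexed GAL4-UAS reporter units and exogenous chimeric NR-Gal4 proteins; reporter mRNA quantified after 24 h compound exposure by RT-PCR, fluorescent labelling, HpaI digestion and capillary electrophoresis; gain-of-signal fitted versus DMSO baseline.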
Peroxisome proliferator-activated receptor gamma (Homo sapiens), sequence (P37231 whole entry, looked up, the tested form may be a part): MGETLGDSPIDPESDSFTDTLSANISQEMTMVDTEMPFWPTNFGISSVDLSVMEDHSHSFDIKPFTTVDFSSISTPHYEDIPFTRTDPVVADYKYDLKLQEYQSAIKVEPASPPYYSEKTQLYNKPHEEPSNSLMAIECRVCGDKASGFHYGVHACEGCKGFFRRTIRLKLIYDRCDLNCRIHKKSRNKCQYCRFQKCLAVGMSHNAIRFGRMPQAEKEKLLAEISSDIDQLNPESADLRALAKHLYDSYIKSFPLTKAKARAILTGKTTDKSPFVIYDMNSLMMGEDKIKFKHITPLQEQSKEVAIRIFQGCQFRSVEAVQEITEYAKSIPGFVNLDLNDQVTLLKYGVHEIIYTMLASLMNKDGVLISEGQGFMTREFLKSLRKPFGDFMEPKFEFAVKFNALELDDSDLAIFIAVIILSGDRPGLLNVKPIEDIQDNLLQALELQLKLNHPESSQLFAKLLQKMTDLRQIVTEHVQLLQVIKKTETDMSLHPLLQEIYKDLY

For assay [5], the target named is Nuclear receptor subfamily 1 group I member 2 (Homo sapiens) (UniProt O75469). The experiment in a line: ATG_PXR_TRANS: Attagene TRANS-FACTORIAL HepG2 Assay for human Pregnane X Receptor (PXR) (AID 2283008). In outline: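 Read-out is fluorescence of labelled reporter cDNA fragments separated by capillary electrophoresis after RT-PCR and HpaI digestion. Source: HepG2 cells carrying PXR-GAL4/UAS reporter constructs, treated 24 h; activity fitted upward relative to DMSO.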
Nuclear receptor subfamily 1 group I member 2 (Homo sapiens), sequence (O75469 whole entry, looked up, the tested form may be a part): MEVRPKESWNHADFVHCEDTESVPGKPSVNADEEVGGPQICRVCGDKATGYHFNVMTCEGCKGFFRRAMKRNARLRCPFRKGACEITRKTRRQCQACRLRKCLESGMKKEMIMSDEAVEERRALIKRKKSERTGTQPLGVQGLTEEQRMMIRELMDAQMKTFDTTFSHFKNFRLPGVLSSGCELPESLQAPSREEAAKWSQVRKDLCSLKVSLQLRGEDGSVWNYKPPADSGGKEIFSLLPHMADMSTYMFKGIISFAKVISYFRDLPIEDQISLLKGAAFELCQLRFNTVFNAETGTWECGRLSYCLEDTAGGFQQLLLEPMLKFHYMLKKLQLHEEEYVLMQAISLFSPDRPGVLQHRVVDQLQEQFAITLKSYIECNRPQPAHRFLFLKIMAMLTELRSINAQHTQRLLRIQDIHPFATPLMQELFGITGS

Assay [6] addresses human Retinoic Acid Receptor gamma (RARg), RARG (gene 5916) (UniProt P13631). Nature of the assay: ATG_RARg_TRANS: Attagene TRANS-FACTORIAL HepG2 Assay for human Retinoic Acid Receptor gamma (RARg) (AID 2283009). In a few lines: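 HepG2, RARg-GAL4 TRANS system, 24 h exposure; reporter mRNA by RT-PCR + CE fluorescence; increase over DMSO.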
Assay [7] deals with human RAR-related Orphan Receptor beta (RORb), RORB (gene 6096) (UniProt Q92753). Nature of the assay: ATG_RORb_TRANS: Attagene TRANS-FACTORIAL HepG2 Assay for human RAR-related Orphan Receptor beta (RORb) (AID 2283010). In outline:
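In this TRANS-format test, human HepG2 cells express chimeric NR-Gal4 fusion proteins driving GAL4-UAS reporters. After 24 h dosing, reporter transcripts are measured by fluorescent RT-PCR/capillary electrophoresis, with DMSO as negative control.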

Assay [8] addresses Retinoic acid receptor RXR-alpha (Homo sapiens) (UniProt P19793). Nature of the assay: ATG_RXRa_TRANS: Attagene TRANS-FACTORIAL HepG2 Assay for human Retinoid X Receptor alpha (RXRa) (AID 2283012). In a few lines:
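Cells (HepG2) carried transiently transfected GAL4-responsive reporter units. Following a 24 h chemical incubation, reporter mRNA induction was read via RT-PCR fragment analysis; DMSO served as negative control and baseline.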

Assay [9] concerns the target human Retinoid X Receptor beta (RXRb), RXRB (gene 6257) (UniProt P28702). The experiment in a line: ATG_RXRb_TRANS: Attagene TRANS-FACTORIAL HepG2 Assay for human Retinoid X Receptor beta (RXRb) (AID 2283013). In outline:
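Multiplexed TRANS reporter assay in HepG2; 24 h dosing; reporter mRNA by RT-PCR/CE fluorescence; gain-of-signal relative to DMSO.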

The target in assay [10] is human Thyroid Receptor alpha (THRa1), THRA (gene 7067) (UniProt P10827). Nature of the assay: ATG_THRa1_TRANS: Attagene TRANS-FACTORIAL HepG2 Assay for human Thyroid Receptor alpha (THRa1) (AID 2283014). In a few lines: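 Reporter transcript induction, read by capillary electrophoresis of 6-FAM-labelled RT-PCR products, reflects activity of a transfected THRa1-Gal4 fusion in HepG2 liver cells. Cells were dosed for 24 h; activity was fitted in the positive direction against DMSO.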
human Thyroid Receptor alpha (THRa1), THRA (gene 7067), sequence (P10827 whole entry, looked up, the tested form may be a part): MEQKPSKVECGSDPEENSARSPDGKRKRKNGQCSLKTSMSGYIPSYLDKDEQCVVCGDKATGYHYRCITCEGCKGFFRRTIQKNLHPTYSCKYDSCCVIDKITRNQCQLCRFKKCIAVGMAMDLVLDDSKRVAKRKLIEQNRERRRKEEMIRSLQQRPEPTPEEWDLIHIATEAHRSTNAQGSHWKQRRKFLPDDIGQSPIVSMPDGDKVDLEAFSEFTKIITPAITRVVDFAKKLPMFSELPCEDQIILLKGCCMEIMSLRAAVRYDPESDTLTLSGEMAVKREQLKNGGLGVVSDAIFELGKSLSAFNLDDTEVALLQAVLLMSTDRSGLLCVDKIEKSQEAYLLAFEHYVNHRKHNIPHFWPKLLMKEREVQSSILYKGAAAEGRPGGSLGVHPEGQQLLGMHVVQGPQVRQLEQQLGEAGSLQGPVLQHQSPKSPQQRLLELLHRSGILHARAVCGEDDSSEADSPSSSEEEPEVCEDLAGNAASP

Read-out in assay [11]: E-selectin (Homo sapiens) (UniProt P16581)
The experiment in a line: BSK_3C_Eselectin: BioMAP Diversity Plus: 3C Assay for Eselectin Biomarker Activity (AID 2283015; active = hit-call score of the fitted dose curve at least 0.9, where 1 is the maximum; inactive = score below 0.9;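 for outcome: cell surface E-selectin protein quantified by ELISA 24 h after dosing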). Conditions: primary human endothelial cells (HUVEC); actives raise or lower the signal. In outline:
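ELISA read-out of E-selectin on endothelial monolayers after 24 h chemical treatment. Human umbilical vein primary cells served as the system, with DMSO defining baseline activity for bidirectional fitting.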

Read-out in assay [12]: Interleukin-1 alpha (IL1a), IL1A (gene 3552)
The experiment in a line: BSK_BE3C_IL1a: BioMAP Diversity Plus: BE3C Assay for Interleukin-1 alpha (IL1a) Biomarker Activity (AID 2283016; active = hit-call score of the fitted dose curve at least 0.9, where 1 is the maximum; inactive = score below 0.9). Conditions: primary human bronchial epithelial cells; actives raise or lower the signal. In outline:
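Cultures of primary human bronchial epithelial cells receive test chemical. After 24 h, IL-1a is quantified by ELISA, while parallel wells are fixed in TCA and SRB-stained for total protein. Changes in either direction are fitted relative to DMSO.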

Read-out in assay [13]: Monocyte Chemoattractant Protein-1 (MCP1), CCL2 (gene 6347)
The experiment in a line: BSK_3C_MCP1: BioMAP Diversity Plus: 3C Assay for Monocyte Chemoattractant Protein-1 (MCP1) Biomarker Activity (AID 2283017; active = hit-call score of the fitted dose curve at least 0.9, where 1 is the maximum; inactive = score below 0.9). Conditions: primary human endothelial cells (HUVEC); actives raise or lower the signal. In a few lines:
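ELISA read-out of MCP-1 from human umbilical vein endothelial cell cultures harvested 24 h post-dosing. Gain or loss of signal was fitted relative to DMSO.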

Read-out in assay [14]: Monocyte Chemoattractant Protein-1 (MCP1), CCL2 (gene 6347)
The experiment in a line: BSK_4H_MCP1: BioMAP Diversity Plus: 4H Assay for Monocyte Chemoattractant Protein-1 (MCP1) Biomarker Activity (AID 2283018; active = hit-call score of the fitted dose curve at least 0.9, where 1 is the maximum; inactive = score below 0.9). Conditions: primary human endothelial cells (HUVEC); actives raise or lower the signal. In a few lines: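 Readout: MCP-1 ELISA on compound-treated HUVEC, sampled 24 h post-dosing. Baseline and negative control DMSO; bidirectional fit. Overt toxicity checked alongside by sulforhodamine B protein staining at time of biomarker measurement.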

Read-out in assay [15]: Human Leukocyte Antigen - DR isotype (HLADR), HLA-DRA (gene 3122)
Nature of the assay: BSK_3C_HLADR: BioMAP Diversity Plus: 3C Assay for Human Leukocyte Antigen - DR isotype (HLADR) Biomarker Activity (AID 2283019; active = hit-call score of the fitted dose curve at least 0.9, where 1 is the maximum; inactive = score below 0.9;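 for outcome: ELISA of cell-surface HLA-DR on HUVEC 24 h after dosing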). Conditions: primary human endothelial cells (HUVEC); actives raise or lower the signal. In outline:
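ELISA readout of surface HLA-DR on human umbilical vein endothelium, taken 24 h after chemical treatment. Gain- and loss-of-signal were both fitted relative to DMSO.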

Read-out in assay [16]: Interleukin-8 (IL8), CXCL8 (gene 3576)
The experiment in a line: BSK_3C_IL8: BioMAP Diversity Plus: 3C Assay for Interleukin-8 (IL8) Biomarker Activity (AID 2283020; active = hit-call score of the fitted dose curve at least 0.9, where 1 is the maximum; inactive = score below 0.9). Conditions: primary human endothelial cells (HUVEC); actives raise or lower the signal. In outline:
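Human vascular endothelial cells (umbilical vein) in the 3C system; IL-8 level detected by ELISA at 24 h post-dose, with DMSO as baseline.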

Assay [17] deals with human Vitamin D Receptor (VDR), VDR (gene 7421) (UniProt P11473). The experiment in a line: ATG_VDR_TRANS: Attagene TRANS-FACTORIAL HepG2 Assay for human Vitamin D Receptor (VDR) (AID 2283022). In outline:
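Steps: transfect HepG2 with GAL4-UAS-driven reporter constructs; dose compounds 24 h; isolate RNA, reverse-transcribe, PCR-amplify with 6-FAM-labelled primer extension and HpaI digestion; quantify fragments by capillary electrophoresis relative to DMSO.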

Assay [18] in a line: BSK_3C_SRB: Viability Assessment in the BioMAP Diversity Plus: 3C Assay (AID 2283023; active = hit-call score of the fitted dose curve at least 0.9, where 1 is the maximum; inactive = score below 0.9;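 note: fitted both ways against DMSO so a hit may be signal rise or drop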). Conditions: primary human endothelial cells (HUVEC). In a few lines:
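Absorbance at 560 nm of sulforhodamine B-stained (0.1%) total protein served as a cytotoxicity readout in human umbilical vein endothelial cells, 24 h after chemical treatment. Signal was fitted bidirectionally relative to DMSO.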

The target of assay [19] is human RAR-related Orphan Receptor gamma (RORg), RORC (gene 6097) (UniProt P51449). The experiment in a line: ATG_RORg_TRANS: Attagene TRANS-FACTORIAL HepG2 Assay for human RAR-related Orphan Receptor gamma (RORg) (AID 2283011). In outline: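 First, HepG2 liver cells were transfected with GAL4-UAS-driven reporter constructs and the RORg-Gal4 fusion. Next, they were treated with chemical for 24 h. Finally, reporter mRNA was quantified by RT-PCR and capillary electrophoresis, with upward activity fitted against DMSO.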

Molecules are shown by their SMILES. Several values for one entry are separate records, joined by “and”; a condition that tells them apart may be missing. Equal entries are not always repeated. Inconclusive results are not listed. The source holds several records for some structures; these can differ, active in one and inactive in another. Activity calls are given as the source filed them. Rule for the calls, unless noted: active = hit-call score of the fitted dose curve at least 0.9, where 1 is the maximum; inconclusive = response in the unintended direction; inactive = score below 0.9.

Retinoic acid receptor alpha (Homo sapiens), sequence (P10276 whole entry, looked up, the tested form may be a part): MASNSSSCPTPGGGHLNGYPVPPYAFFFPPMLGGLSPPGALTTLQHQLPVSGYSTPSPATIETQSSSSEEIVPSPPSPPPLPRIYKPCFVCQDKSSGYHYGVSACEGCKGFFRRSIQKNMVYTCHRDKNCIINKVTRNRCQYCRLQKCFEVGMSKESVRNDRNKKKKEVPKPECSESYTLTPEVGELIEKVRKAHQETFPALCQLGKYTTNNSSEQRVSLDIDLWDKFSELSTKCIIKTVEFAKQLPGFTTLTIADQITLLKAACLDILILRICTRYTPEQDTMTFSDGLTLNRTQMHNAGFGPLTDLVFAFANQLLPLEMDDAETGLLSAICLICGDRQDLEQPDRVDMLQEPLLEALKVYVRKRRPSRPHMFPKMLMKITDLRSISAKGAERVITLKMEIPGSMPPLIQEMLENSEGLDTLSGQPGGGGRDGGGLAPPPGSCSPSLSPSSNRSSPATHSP
human Retinoic Acid Receptor gamma (RARg), RARG (gene 5916), sequence (P13631 whole entry, looked up, the tested form may be a part): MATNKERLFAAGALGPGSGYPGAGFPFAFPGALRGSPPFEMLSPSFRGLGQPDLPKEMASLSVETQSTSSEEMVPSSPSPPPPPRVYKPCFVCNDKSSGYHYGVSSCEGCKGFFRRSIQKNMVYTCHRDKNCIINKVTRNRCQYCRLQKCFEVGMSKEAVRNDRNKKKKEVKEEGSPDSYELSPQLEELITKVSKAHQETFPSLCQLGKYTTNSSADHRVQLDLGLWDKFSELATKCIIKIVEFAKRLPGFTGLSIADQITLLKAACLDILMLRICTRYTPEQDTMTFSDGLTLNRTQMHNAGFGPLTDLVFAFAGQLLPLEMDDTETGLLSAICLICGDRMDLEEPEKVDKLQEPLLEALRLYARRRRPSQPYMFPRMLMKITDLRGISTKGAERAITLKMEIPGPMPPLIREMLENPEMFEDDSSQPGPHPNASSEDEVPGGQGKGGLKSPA
human Retinoid X Receptor beta (RXRb), RXRB (gene 6257), sequence (P28702 whole entry, looked up): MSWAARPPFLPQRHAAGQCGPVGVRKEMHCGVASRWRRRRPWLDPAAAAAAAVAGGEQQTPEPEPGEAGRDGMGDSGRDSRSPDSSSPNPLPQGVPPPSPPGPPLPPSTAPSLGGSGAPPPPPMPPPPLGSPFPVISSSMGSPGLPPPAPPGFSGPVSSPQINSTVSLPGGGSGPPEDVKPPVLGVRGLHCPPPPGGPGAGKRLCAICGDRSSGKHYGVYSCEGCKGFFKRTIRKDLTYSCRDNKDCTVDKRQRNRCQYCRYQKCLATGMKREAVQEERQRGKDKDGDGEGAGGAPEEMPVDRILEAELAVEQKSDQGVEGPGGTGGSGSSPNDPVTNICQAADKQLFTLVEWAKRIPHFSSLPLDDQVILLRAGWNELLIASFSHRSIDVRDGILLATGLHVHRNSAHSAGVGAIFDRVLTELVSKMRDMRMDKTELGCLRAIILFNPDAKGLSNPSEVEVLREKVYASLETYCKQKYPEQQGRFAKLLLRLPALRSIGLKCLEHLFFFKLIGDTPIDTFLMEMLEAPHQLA
human RAR-related Orphan Receptor beta (RORb), RORB (gene 6096), sequence (Q92753 whole entry, looked up, the tested form may be a part): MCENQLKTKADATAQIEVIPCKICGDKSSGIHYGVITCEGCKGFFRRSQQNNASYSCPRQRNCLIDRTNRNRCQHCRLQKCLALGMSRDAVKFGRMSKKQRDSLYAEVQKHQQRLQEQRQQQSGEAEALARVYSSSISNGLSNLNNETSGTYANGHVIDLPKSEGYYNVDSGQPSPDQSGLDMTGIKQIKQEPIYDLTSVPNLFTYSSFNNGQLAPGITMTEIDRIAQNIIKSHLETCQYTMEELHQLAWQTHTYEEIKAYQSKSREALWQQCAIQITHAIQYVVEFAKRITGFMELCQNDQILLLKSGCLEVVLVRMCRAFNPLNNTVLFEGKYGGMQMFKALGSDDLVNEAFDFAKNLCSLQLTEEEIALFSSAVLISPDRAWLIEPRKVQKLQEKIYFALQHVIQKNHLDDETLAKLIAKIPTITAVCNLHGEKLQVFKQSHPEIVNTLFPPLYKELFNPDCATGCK
human Retinoic Acid Receptor beta (RARb), RARB (gene 5915), sequence (P10826 whole entry, looked up): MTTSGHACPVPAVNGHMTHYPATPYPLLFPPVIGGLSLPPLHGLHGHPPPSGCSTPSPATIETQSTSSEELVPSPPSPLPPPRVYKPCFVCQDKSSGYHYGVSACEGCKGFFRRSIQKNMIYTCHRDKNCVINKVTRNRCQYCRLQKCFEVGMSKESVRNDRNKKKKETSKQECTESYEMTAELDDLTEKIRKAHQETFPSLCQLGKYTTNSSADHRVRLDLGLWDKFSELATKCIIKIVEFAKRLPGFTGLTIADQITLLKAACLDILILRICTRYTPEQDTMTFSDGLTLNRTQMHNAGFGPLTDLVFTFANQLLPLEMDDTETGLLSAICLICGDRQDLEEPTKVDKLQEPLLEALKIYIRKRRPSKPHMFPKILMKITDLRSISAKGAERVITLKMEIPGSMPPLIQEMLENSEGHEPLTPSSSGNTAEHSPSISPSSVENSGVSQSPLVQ
human Vitamin D Receptor (VDR), VDR (gene 7421), sequence (P11473 whole entry, looked up, the tested form may be a part): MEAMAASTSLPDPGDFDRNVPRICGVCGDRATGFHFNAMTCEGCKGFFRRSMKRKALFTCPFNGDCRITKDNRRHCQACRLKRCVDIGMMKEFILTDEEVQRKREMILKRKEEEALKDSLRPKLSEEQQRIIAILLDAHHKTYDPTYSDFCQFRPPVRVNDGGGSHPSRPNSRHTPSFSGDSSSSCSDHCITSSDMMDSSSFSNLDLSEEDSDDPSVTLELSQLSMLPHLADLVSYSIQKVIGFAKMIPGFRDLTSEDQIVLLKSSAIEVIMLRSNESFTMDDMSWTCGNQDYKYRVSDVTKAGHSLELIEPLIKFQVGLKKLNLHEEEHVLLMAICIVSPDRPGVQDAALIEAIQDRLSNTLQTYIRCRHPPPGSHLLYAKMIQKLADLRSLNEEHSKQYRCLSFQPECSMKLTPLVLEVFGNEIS
E-selectin (Homo sapiens), sequence (P16581 whole entry, looked up): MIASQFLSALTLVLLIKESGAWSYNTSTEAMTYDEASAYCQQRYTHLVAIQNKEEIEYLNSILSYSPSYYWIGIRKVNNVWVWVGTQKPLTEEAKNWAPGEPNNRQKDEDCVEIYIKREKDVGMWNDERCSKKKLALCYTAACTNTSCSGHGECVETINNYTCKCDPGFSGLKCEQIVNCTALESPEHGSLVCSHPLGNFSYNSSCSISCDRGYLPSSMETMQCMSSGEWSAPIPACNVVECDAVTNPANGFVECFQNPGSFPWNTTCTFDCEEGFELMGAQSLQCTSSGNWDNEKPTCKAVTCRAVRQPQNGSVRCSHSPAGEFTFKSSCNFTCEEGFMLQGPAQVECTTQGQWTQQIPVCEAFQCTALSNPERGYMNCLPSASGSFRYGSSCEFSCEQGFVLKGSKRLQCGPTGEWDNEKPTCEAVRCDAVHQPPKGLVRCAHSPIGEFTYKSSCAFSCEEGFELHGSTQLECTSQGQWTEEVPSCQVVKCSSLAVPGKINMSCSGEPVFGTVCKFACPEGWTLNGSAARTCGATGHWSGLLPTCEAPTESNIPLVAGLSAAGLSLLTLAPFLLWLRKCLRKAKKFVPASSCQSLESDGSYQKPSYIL

For `O=C1C2(Cl)C3(Cl)C4(Cl)C(Cl)(Cl)C5(Cl)C3(Cl)C1(Cl)C5(Cl)C24Cl` (stereo not given), the outcome in [1], in [2], in assay [4], in [5], in assay [6] and in [7] was inactive. The call in assay [8], in assay [9], in [10] and in [17] was inactive. For the same compound, the AC50 was 4.9 µM (active) in assay [3]; 2.11 µM (active) and 2.9 µM (active) and 6.2 µM (active) in assay [5]; 2.67 µM (active) and 7.57 µM (active) in assay [9]; 4.37 µM (active) and 56.4 µM (active) in assay [10]; 11.7 µM (active) in assay [11]; 9.67 µM (active) in assay [12]. The AC50 in assay [13] was 9.53 µM (active); in assay [14] it was 8.77 µM (active); in assay [15] it was 8.22 µM (active); in [16], 22.3 µM (active); in assay [18], 5.96 µM (active).

Take `O=C(O)C(F)(F)C(F)(F)C(F)(F)C(F)(F)C(F)(F)C(F)(F)F`: the call in assay [1], in assay [2], in assay [3], in [5], in assay [6] and in assay [7] was inactive. In addition, the result in assay [19], in [8], in [9], in assay [11], in assay [12] and in assay [13] was inactive. Also, the result in [14], in [15], in assay [17] and in assay [18] was inactive. For the same compound, the AC50 in assay [9] is 51.7 µM (active) and 56.5 µM (active).

In the case of `CC(=O)C=C(C)C`, the compound was classed as inactive in assay [1], in assay [5], in [6], in assay [7], in assay [8] and in [9]. The compound was called inactive in assay [17].

Regarding `CCN1CCC2(CC1)COc1cc3c(cc12)N(C(=O)c1ccc(-c2ccc(-c4nnc(C)o4)cc2C)cc1)CC3`, the compound was called inactive in assay [1], in assay [2], in assay [5], in assay [6], in [7] and in assay [8]. In addition, the call in assay [9] and in assay [17] was inactive. The AC50 is 5.23 µM (active) in assay [3]; 28 µM (active) in assay [11]; 13.8 µM (active) in assay [12]; 14 µM (active) in [13]; 26 µM (active) in assay [14]; 13 µM (active) in [15]. For the same compound, the AC50 in assay [18] is 6.23 µM (active).

Source of the values: PubChem BioAssay (EPA / NIEHS).
